# Screening results deposited in PubChem BioAssay by several laboratories.
# Hits are enriched below; roughly 4.1% of the tested compounds scored in any of these assays.
# KLF5 inh = KLF5 expression inhibitors, primary screen, DLD-1 cells, luminescence. DLD-1 KLF5 promoter-luciferase reporter. inhibition, % at 5 µM. hit rate 0.23% among 290,000. AID 1700, 2009;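 active = inhibition above a per-plate limit of that plate's mean compound inhibition plus 3 SD, cut at about 60% in these data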;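 note: 0% = DMSO wells and 100% = LY294002 at 200 µM; higher means less KLF5 promoter-driven luciferase light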
# 697 NFkB inh = inhibitors of PMA/ionomycin-induced NF-kB reporter, 697 cells, primary screen, B-cell NF-kB inhibitor project, cell-based, luminescence, uHTS; 697 B-cell NF-kB luciferase reporter, 16 h; inhibition, % at 4 µM; hit rate 0.33% among 330,000; AID 435022, 2010; in the data active = inhibition above about 35%
# Gli-Sufu block = Gli-Sufu pathway antagonists, primary screen, luciferase luminescence, Sufu-KO-LIGHT cells, uHTS; AID 588413, 2011; Sufu-KO-LIGHT fibroblasts, Gli luciferase reporter luminescence; inhibition, % at 5 µM; hit rate 0.74% among 340,000;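 active = inhibition above about 55%, limit read from the data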;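 note: 0% = DMSO-treated cells and 100% = wells with medium but no cells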
# Mdm2-MdmX inh = inhibitors of human Mdm2-MdmX association, primary screen, cell-based, luminescence, split luciferase, SaOS-2, uHTS. Protein Mdm4 (Homo sapiens) + E3 ubiquitin-protein ligase Mdm2 (Homo sapiens), …. SaOS-2 split-luciferase Mdm2/MdmX complementation. inhibition, % at 8 µM. hit rate 3% among 330,000;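 active = inhibition of at least 50% at 8 µM in the primary screen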
# Jurkat NFkB inh = inhibitors of induced NF-kB luciferase reporter, primary screen, TCR NF-kB activation inhibitor project, cell-based, luminescence, uHTS | Jurkat, PMA/ionomycin-induced NF-kB luciferase reporter | inhibition, % at 4 µM | hit rate 0.53% among 330,000; in the data active = inhibition above about 50%
# aSyn UTR inh = MLPCN primary screen, SNCA 5' untranslated region | alpha-synuclein 5'UTR reporter, inhibitor activity | inhibition, % (tested at 7.5 µM) | hit rate 0.82% among 300,000 | AID 1813, 2009; in the data active = inhibition above about 60%; inconclusive = no clear call, values can overlap the other calls;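 note: H4 neuroglioblastoma cells stably carrying SNCA 5'UTR luciferase fusion; 0% = DMSO wells and 100% = positive control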
# KLF5 inh confirm = KLF5 expression inhibitors, confirmation, DLD-1 cells, luminescence | shares compounds with KLF5 inh | DLD-1 KLF5 promoter firefly luciferase reporter | inhibition, % at 4 µM | hit rate 79% among 610 | AID 1834, 2009;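 active = inhibition above a set limit taken from the earlier primary screen, cut at about 63% in these data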;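 note: 0% = DMSO wells and 100% = LY294002 at 200 µM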
# IEC-6 tox = cytotoxicity in rat IEC-6 cells, cytotoxicity control for KLF5 inhibitor project, cell-based, luminescence, triplicate; hit rate 56% among 610; IEC-6 rat intestinal cells, viability luminescence; shares compounds with KLF5 inh; inhibition, % at 4 µM; AID 1905, 2009; in the data active = inhibition above about 23%;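 note: cells exposed to compounds for 48 hours before viability read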
# * marks the source's active call; other numbers are inactive results; ? = inconclusive; . = no result shown.
SMILES,KLF5 inh,697 NFkB inh,Gli-Sufu block,Mdm2-MdmX inh,Jurkat NFkB inh,aSyn UTR inh,others
O=C(NCCCN1CCOCC1)C(=O)N/N=C/c1c2ccccc2cc2ccccc12,-1.5,-22.0,13.0,0.9,45.4,66.7*,
CC[C@]12c3[nH]c4ccc(OC)cc4c3CCN1C(=O)C(CC(=O)NCc1cccc(C(F)(F)F)c1)C[C@@H]2C(=O)N1CCN(C(=O)c2ccco2)CC1 (stereo not given in full),.,6.9,-4.9,1.5,.,.,
COCc1cc(C)nc2sc(C(=O)NN)c(-n3cccc3)c12,-32.5,-1.5,-1.3,-23.3,7.9,71.4*,
CN(C)c1ccc(/C=C/c2nc3ccccc3c(=O)[nH]2)cc1,99.1*,-124.4,-105.9,-48.5,-52.5,87.4*,KLF5 inh confirm=94.1*;IEC-6 tox=2.2
C=C[C@@]1(C)CC(=O)[C@]2(O)[C@@]3(C)[C@@H](O)CCC(C)(C)[C@@H]3[C@H](OC(C)=O)[C@H](O)[C@@]2(C)O1,.,-27.8,5.5,19.2,-13.5,66.4*,
O=C1c2cccc(OCC(=O)N3N=C(c4cccs4)CC3c3ccc(F)cc3)c2CCN1Cc1cccnc1 (stereo not given),0.5,-3.2,20.3,19.2,-7.3,41.1,
CCN(CC)c1ccc(C(=O)OCc2cc(=O)oc3cc(O)ccc23)cc1,2.7,-26.8,5.8,36.3,-20.0,116.9*,
O=C(NC1CCCC1)c1cccc(S(=O)(=O)N2CCCC2)c1,.,19.9,5.5,13.8,-6.4,.,
COc1ccc2nc(C)cc(Nc3ccccc3O)c2c1,-30.6,23.2,10.5,13.2,16.8,13.0,
O=C(NCCCN1CCCC1=O)Nc1ccc([N+](=O)[O-])cc1,-47.2,3.4,-6.3,-10.6,-16.4,-39.2,
Nc1nc(C(=O)N2CCOCC2)nn1S(=O)(=O)c1ccc(Cl)cc1,-10.6,5.6,9.5,7.8,-7.0,0.5,
O=C(N/N=C/c1cccs1)c1n[nH]c2c1CCC2,-71.0,-92.7,-71.9,10.9,17.3,67.9*,
COc1ccccc1OCCn1cc(/C=C(\C#N)C(=O)NCc2ccco2)c2ccccc21,-11.1,23.0,1.6,23.4,2.0,-1.8,
COc1cccc(/C=N/Nc2nccnc2Cl)c1O,104.0*,-108.3,68.2*,47.8,-34.1,89.6*,KLF5 inh confirm=90.0*;IEC-6 tox=-4.0
O=C(CSc1n[nH]c(-c2ccccn2)n1)Nc1ccc(Cl)cc1,72.6*,-6.2,15.7,39.8,-3.9,73.6*,KLF5 inh confirm=62.9*;IEC-6 tox=18.1
CCOC(=O)c1ccc(NC(=O)NCCc2cnc[nH]2)cc1,-65.5,-9.9,3.1,-1.5,-13.8,-23.5,
Cc1ccc(-c2cc(N)n[nH]2)cc1,-17.0,0.9,-24.9,15.9,-11.9,-73.2,
O=S(=O)(c1ccc(NC(=S)NCc2cccnc2)cc1)N1CCCCC1,14.5,13.3,12.7,6.2,18.8,86.4*,
O=C(N/N=C/c1cc([N+](=O)[O-])ccc1O)c1cc(-c2ccccc2)nc2ccccc12,-16.1,-106.0,25.3,42.7,-4.8,81.3*,
CCCCc1nc(SCC(=O)N2CCCC2)c2c(=O)n(C)c(=O)n(C)c2n1,-20.1,-14.0,-9.0,-0.5,13.1,19.0,
COc1ccc(OC)c2c1C(=O)c1ccccc1C2=O,-11.8,8.5,12.3,20.7,10.9,2.4,
O=C(CN1C(=O)NC2(CCCC2)C1=O)Nc1ccccc1F,109.1*,14.7,0.8,-4.9,-1.8,-12.2,KLF5 inh confirm=0.9;IEC-6 tox=-7.1
O=C(N/N=C/c1cc(Cl)ccc1O)c1ccncc1,69.6*,-50.9,8.8,27.4,21.3,-2.0,KLF5 inh confirm=88.2*;IEC-6 tox=-4.0
Cc1ccc(NC(=O)Cn2nnc(-c3ccccc3NC(=O)c3cccs3)n2)cc1,-14.1,-32.6,12.7,47.9,45.2,67.2*,
CC(C)COC(=O)/C(C#N)=C/c1cn(Cc2ccccc2)c2ccccc12,1.9,.,-0.5,.,.,79.5*,
CCc1ccc(-c2cn3nc(C)c(C)nc3n2)cc1,-129.4,-126.4,-17.2,45.0,-133.2,87.0*,
C=CC[n+]1ccc(/C=C2\C=Cc3cc(C)ccc3N2CC)c2ccccc21,3.5,.,88.0*,.,.,.,
CCOc1ccc(C(=O)Oc2cc(C)[nH]c(=O)c2[N+](=O)[O-])cc1OCC,-27.4,0.1,-2.2,-5.8,2.0,17.4,
